Screens (PubChem)
TLR4-MyD88 BLA: blocks binding of human TLR4 to MyD88. hit rate 0.18% among 200,000. O00206+Q99836. HeLa CL3-4 TLR4/MyD88 BLA complementation, FRET ratio. inhibition, % at 8.4 µM; in the data active = inhibition above about 25%;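 also: 0% = vehicle and 100% = reference inhibitor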
ANO1 activ: activators or potentiators of mouse TMEM16A chloride channel. hit rate 0.3% among 340,000. HEK293 TMEM16A/YFP-H148Q/I152L, iodide quench fluorescence; stronger effect = lower value. Q8BHY3. B-score at 10 µM;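 active = fluorescence-ratio B-score plate-corrected deviation score at least 3 library SD below zero, with starting fluorescence score within 5 deviations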;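 also: channel opened by trigger with iodide after compound preincubation; score built on the fluorescence ratio of max minus min over baseline; more negative score means more quench and so TMEM16A activation or potentiation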
Target sequence (Q8BHY3 whole entry, looked up): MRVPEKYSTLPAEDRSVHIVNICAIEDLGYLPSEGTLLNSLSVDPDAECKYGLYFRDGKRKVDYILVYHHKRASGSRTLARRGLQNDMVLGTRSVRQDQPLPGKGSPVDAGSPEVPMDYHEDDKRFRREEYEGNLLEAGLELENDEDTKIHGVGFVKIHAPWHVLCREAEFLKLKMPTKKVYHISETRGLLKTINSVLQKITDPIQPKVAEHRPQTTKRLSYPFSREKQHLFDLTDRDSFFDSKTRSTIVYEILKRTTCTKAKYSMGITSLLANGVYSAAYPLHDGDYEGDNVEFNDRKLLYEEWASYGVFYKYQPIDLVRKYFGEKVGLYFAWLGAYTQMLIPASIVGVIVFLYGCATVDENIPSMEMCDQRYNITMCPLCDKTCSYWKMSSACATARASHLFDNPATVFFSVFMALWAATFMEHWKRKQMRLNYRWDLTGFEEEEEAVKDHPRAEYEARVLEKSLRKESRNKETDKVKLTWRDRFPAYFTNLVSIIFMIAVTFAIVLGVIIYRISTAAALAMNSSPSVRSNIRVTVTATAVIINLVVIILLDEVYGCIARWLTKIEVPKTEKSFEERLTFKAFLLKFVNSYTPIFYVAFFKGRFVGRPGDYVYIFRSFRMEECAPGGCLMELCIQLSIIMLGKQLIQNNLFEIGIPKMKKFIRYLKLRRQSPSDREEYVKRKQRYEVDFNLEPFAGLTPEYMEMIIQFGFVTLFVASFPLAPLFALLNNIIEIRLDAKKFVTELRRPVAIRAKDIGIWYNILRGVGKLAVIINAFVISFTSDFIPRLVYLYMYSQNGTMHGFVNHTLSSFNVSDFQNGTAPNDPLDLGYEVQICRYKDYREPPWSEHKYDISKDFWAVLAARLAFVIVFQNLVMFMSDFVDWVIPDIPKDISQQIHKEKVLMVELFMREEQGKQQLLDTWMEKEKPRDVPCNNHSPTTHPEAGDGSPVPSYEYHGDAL
NOD2 RIPK2 PPI: NOD2-RIPK2 protein interaction inhibition. O43353. CHO BLA complementation NOD2-RIPK2, CCF4 ratio. inhibition, % at 4.98 µM. hit rate 0.38% among 360,000. AID 624267; in the data active = inhibition above about 21%;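 also: 0% = vehicle only and 100% = reference blocker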
TLR9-MyD88 inh: TLR9-MyD88 interaction inhibition; hit rate 0.21% among 340,000; CHO BLA complementation TLR9-MyD88, CCF4 FRET ratio; inhibition, % at 4.98 µM; AID 504734;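 active = inhibition above the mean over all tested compounds plus 3 SD, cut at about 21% in these data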;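 also: 0% = DMSO only wells and 100% = clavulanate BLA inhibitor control wells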
HTR2A ag: agonists of mouse serotonin 5-HT2A receptor (HTR2A) | hit rate 0.66% among 360,000 | activation, % at 7.6 µM | CHO-K1 mHTR2A beta-arrestin complementation, luminescence; percent of 30 µM serotonin response | AID 624169;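 active = activation above a run cutoff, the mean activation of all tested compounds plus 3 SD, cut at about 14% in these data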;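 also: 0% = plate median of compound wells and 100% = 30 µM serotonin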
ANO1 block: inhibitors of mouse TMEM16A calcium-activated chloride channel | Q8BHY3 | HEK293 TMEM16A/YFP iodide influx fluorescence, ionomycin | normalized B-score (activity score, 25-100; higher = stronger inhibition) at 10 µM | hit rate 1.2% among 310,000 | AID 588511;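 active = ratio plate-corrected score three or more library SD toward inhibition, starting fluorescence score within five deviations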;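 also: score derived from kinetic fluorescence span divided by baseline fluorescence per well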
* hit, by the source's call. Rows were chosen to be rich in hits. Some 2.4% of all compounds tested hit in one or more screens of this group.

How did O=C(COC(=O)C1CC2C=CC1C2)Nc1cccc(S(=O)(=O)N2CCCCCC2)c1 (configuration not stated) do in these assays?
TLR4-MyD88 BLA: -10; ANO1 activ: inactive; NOD2 RIPK2 PPI: 5; TLR9-MyD88 inh: -6; HTR2A ag: 5; ANO1 block: 100*

What do the screens show for `N#Cc1c(N)sc2c1CCN(CCc1ccccc1)C2`?
TLR4-MyD88 BLA: -2; ANO1 activ: inactive; NOD2 RIPK2 PPI: 7; TLR9-MyD88 inh: -12; HTR2A ag: -2; ANO1 block: 25*

What do the screens show for `CN(c1cccc(NC(=O)c2ccccc2N(C)S(C)(=O)=O)c1)S(C)(=O)=O`?
TLR4-MyD88 BLA: 10; ANO1 activ: inactive; NOD2 RIPK2 PPI: 0; TLR9-MyD88 inh: -4; HTR2A ag: 1; ANO1 block: inactive

What do the screens show for `CCOc1ccccc1N1CCN(C(=O)Nc2cccc(Cl)c2)CC1`?
TLR4-MyD88 BLA: -9; ANO1 activ: inactive; NOD2 RIPK2 PPI: 1; TLR9-MyD88 inh: 3; HTR2A ag: -7; ANO1 block: inactive

Results for C(=N\Nc1nc(Nc2ccccc2)nc(N2CCOCC2)n1)/c1c[nH]c2ccccc12 ?
TLR4-MyD88 BLA: 11; ANO1 block: 25*

How did Cc1c(C(=O)N2CCCCC2)c(S(=O)(=O)Nc2ccc(F)cc2F)c(C)n1C do in these assays?
ANO1 activ: inactive; NOD2 RIPK2 PPI: -4; TLR9-MyD88 inh: 5; HTR2A ag: 0; ANO1 block: inactive

Results for Cc1nn(CCc2nn[nH]n2)c2nc(-c3ccc(C4CCCCC4)cc3)cc(C(F)(F)F)c12 ?
TLR4-MyD88 BLA: -8; ANO1 activ: inactive; NOD2 RIPK2 PPI: 0; TLR9-MyD88 inh: -5; HTR2A ag: 9; ANO1 block: 100*

Results for O=C(OCc1nnc(-c2ccc(Cl)cc2)o1)c1ccc(O)cc1 ?
TLR4-MyD88 BLA: -4; ANO1 activ: inactive; NOD2 RIPK2 PPI: -9; TLR9-MyD88 inh: 0; HTR2A ag: -2; ANO1 block: inactive

Results for O=[N+]([O-])c1ccc(-c2cnc(SCc3ccccc3Cl)[nH]2)cc1 ?
TLR4-MyD88 BLA: 25*; ANO1 activ: inactive; NOD2 RIPK2 PPI: 14; TLR9-MyD88 inh: 15; HTR2A ag: -13; ANO1 block: 100*

Results for O=C(Nc1cccnc1)c1ccc(COc2cc(Cl)ccc2Cl)o1 ?
TLR4-MyD88 BLA: -4; ANO1 activ: inactive; NOD2 RIPK2 PPI: 8; TLR9-MyD88 inh: -8; HTR2A ag: -2; ANO1 block: inactive

How did Nc1c(/C=C2/C=CC(=O)C(O)=C2)c(=O)nc2sc(CC(=O)N3CCCCC3)nn12 do in these assays?
ANO1 activ: -5.5*; NOD2 RIPK2 PPI: -2; TLR9-MyD88 inh: -8; HTR2A ag: 4; ANO1 block: inactive

How did Cc1cc(F)ccc1S(=O)(=O)N1CCCOC1CNC(=O)C(=O)NC1CCCCC1 (configuration not stated) do in these assays?
ANO1 activ: inactive; NOD2 RIPK2 PPI: 6; TLR9-MyD88 inh: 12; HTR2A ag: 0; ANO1 block: inactive

How did COc1cc(-c2nnc(-c3ccccc3)o2)cc(OC)c1OC do in these assays?
TLR4-MyD88 BLA: -3; ANO1 activ: inactive; NOD2 RIPK2 PPI: -10; TLR9-MyD88 inh: -3; HTR2A ag: 0; ANO1 block: inactive

How did Cc1cc(-n2c(C)cc(C(=O)CSc3nc4ccccc4c(=O)n3Cc3ccco3)c2C)no1 do in these assays?
TLR4-MyD88 BLA: 3; ANO1 activ: -9.1*; NOD2 RIPK2 PPI: -8; TLR9-MyD88 inh: 1; HTR2A ag: 8; ANO1 block: inactive

Results for O=C(N/N=C/c1cn(Cc2ccccc2)c2ccccc12)c1ccncc1 ?
TLR4-MyD88 BLA: -21; ANO1 activ: inactive; NOD2 RIPK2 PPI: 0; TLR9-MyD88 inh: -16; HTR2A ag: -9; ANO1 block: 100*

How did COc1ccccc1-c1nnc2sc(-c3cc4ccccc4o3)nn12 do in these assays?
TLR4-MyD88 BLA: 3; ANO1 activ: inactive; NOD2 RIPK2 PPI: 5; TLR9-MyD88 inh: 0; HTR2A ag: -1; ANO1 block: 100*

How did COc1cccc2cc(-c3nc(-c4cccs4)cs3)c(=O)oc12 do in these assays?
TLR4-MyD88 BLA: 20; ANO1 activ: inactive; NOD2 RIPK2 PPI: 3; TLR9-MyD88 inh: 8; HTR2A ag: 0; ANO1 block: inactive

Results for COc1ccc(-c2n[nH]c(C(F)(F)F)c2-c2cc3ccccc3o2)c(O)c1 ?
TLR4-MyD88 BLA: -2; ANO1 activ: inactive; NOD2 RIPK2 PPI: 2; TLR9-MyD88 inh: 4; HTR2A ag: 0; ANO1 block: 100*

Results for COc1ccc(NC(=O)c2cc(-c3cccs3)on2)cc1 ?
ANO1 activ: inactive; NOD2 RIPK2 PPI: -7; TLR9-MyD88 inh: -4; HTR2A ag: -1; ANO1 block: inactive

What do the screens show for `O=C(NC(C(=O)N/N=C/c1cccnc1)c1n[nH]c(=O)c2ccccc12)c1ccccc1` (configuration not stated)?
ANO1 activ: -6.4*; NOD2 RIPK2 PPI: -3; TLR9-MyD88 inh: -4; HTR2A ag: 2; ANO1 block: inactive

What do the screens show for `COc1ccc(CCN2CC(C(=O)OCC(=O)c3c(N)n(CC(C)C)c(=O)n(C)c3=O)CC2=O)cc1OC` (configuration not stated)?
NOD2 RIPK2 PPI: -9; TLR9-MyD88 inh: 1; HTR2A ag: 5

Results for C=CCOc1ccc(CN(C)C(=O)CNC(=O)c2ccc(-c3ccccc3)cc2)cc1 ?
ANO1 activ: inactive; NOD2 RIPK2 PPI: -1; TLR9-MyD88 inh: 3; HTR2A ag: -4; ANO1 block: 25*

Results for COc1ccc2cc(C(=O)NCc3ccccc3)c(=O)oc2c1 ?
ANO1 activ: inactive; NOD2 RIPK2 PPI: -16; TLR9-MyD88 inh: -11; HTR2A ag: -1; ANO1 block: inactive

What do the screens show for `CCOc1ccc(NS(=O)(=O)c2ccc(C(=O)N3CCCC(C)C3)cc2)cc1` (configuration not stated)?
ANO1 activ: inactive; NOD2 RIPK2 PPI: -4; TLR9-MyD88 inh: 4; HTR2A ag: 11; ANO1 block: 100*

How did CCN1C/C(=C/c2ccc(OC)c(O)c2)C(=O)/C(=C/c2ccc(OC)c(O)c2)C1 do in these assays?
TLR4-MyD88 BLA: 15; ANO1 activ: inactive; NOD2 RIPK2 PPI: 6; TLR9-MyD88 inh: -6; HTR2A ag: 1; ANO1 block: inactive

What do the screens show for `CCNC(=O)C1(C)CCN(C(=O)c2cc(F)cc(F)c2)C1` (configuration not stated)?
NOD2 RIPK2 PPI: -9; HTR2A ag: -1

How did COc1ccc(CCNC(=O)C(=O)NCC2CCCN2S(=O)(=O)c2ccccc2)cc1OC (configuration not stated) do in these assays?
ANO1 activ: inactive; NOD2 RIPK2 PPI: -2; TLR9-MyD88 inh: -1; HTR2A ag: -2; ANO1 block: 25*
